The panel holds about 83,000 compounds, 20% with a hit somewhere; the sample as a whole holds those more often.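 Plates (96-well) were seeded with cells, treated with compound at one concentration, and incubated for 48 hours before percent growth was determined.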 Active and inactive are the calls of the source. How the source made its calls: active means growth percent below 10; inactive means the rest.
Each compound was assayed on MALME-3M melanoma (assay: NCI-60 one-dose screen, 48 h (100 = growth as untreated, 0 = no growth, -100 = all killed)). Conditions: 10 µM.
With `O=C(/C=C/c1ccc(Br)cc1)c1nc2ccccc2n1Cc1ccc(Br)cc1` the growth was -42.9% (active). `COC(=O)CCn1c(-c2ccc(-n3cc(-c4ccc(O[C@H]5O[C@@H]6OC7(C)CC[C@H]8[C@H](C)CC[C@@H]([C@H]5C)[C@@]68OO7)cc4)nn3)cc2)nc2ccccc21` was tested, and the growth was 0.0576% (active). With `CC1=C(C=O)C2=C(C)C3(CC3)[C@@](C)(O)C(=O)C2=C1` the growth was 1.71% (active). With `N#C[Se]CC(=O)Nc1cccc(C(F)(F)F)c1` the growth was -95.3% (active). In the case of `CCC[Se]C(=O)c1ccc(C(=O)[Se]CCC)s1`, the growth was -82.4% (active). With `C[C@H]1[C@@H](CC(=O)N[C@@H](Cc2coc3ccccc23)B(O)O)O[C@@H]2OC3(C)CC[C@H]4[C@H](C)CC[C@@H]1[C@@]24OO3` the growth was -60% (active). `O=C(/C=C/c1ccco1)c1nc2ccccc2n1Cc1ccc(F)cc1` was tested, and the growth was 59.9% (inactive). For `COC(=O)C[C@](O)(CCC(C)C)C(=O)O[C@H]1C(OC)=C[C@@]23CCCN2CCc2cc4c(cc2[C@@H]13)OCO4`, the growth was -45.1% (active). `C[C@H]1[C@H](OC(=O)CCC(=O)N(CCCc2cn(-c3ccc(C#N)cc3)nn2)CCNc2ccnc3cc(Cl)ccc23)O[C@@H]2OC3(C)CC[C@H]4[C@H](C)CC[C@@H]1[C@@]24OO3` was tested, and the growth was 13.3% (inactive).

These compounds were tested on MDA-MB-231 breast in the same assay as above. Conditions: 10 µM.
With `COc1cc2cc(C(=O)N3C[C@@H](CCl)c4c3cc(OC(=O)N3CCN(C)[C@@H]5CSSC[C@H]53)c3ccccc43)[nH]c2c(OC)c1OC` the growth was -51.3% (active). `CC1=C(CCC=O)C2=C(C)C3(CC3)[C@@](C)(O)C(=O)C2=C1` was tested, and the growth was -99.2% (active). `CC[C@]12C=CCN3CC[C@@]4(c5ccc(OC)cc5N(C)[C@H]4[C@@](O)(C(=O)OC)[C@@H]1OC(=O)CCC[P+](C1CCCCC1)(C1CCCCC1)C1CCCCC1)[C@@H]32` was tested, and the growth was -90.8% (active). With `CC1=C2C(=C[C@@](C)(COP(=O)(Oc3ccccc3)Oc3ccccc3)[C@@H]2O)C(=O)[C@@](C)(O)C12CC2` the growth was -79.2% (active). `CCOP(=O)(CC(F)(F)C(F)(F)F)OCC` was tested, and the growth was 51.1% (inactive). In the case of `CC(C)C[C@H](NC(=O)CNC(=O)C[C@H]1O[C@@H]2OC3(C)CC[C@H]4[C@H](C)CC[C@@H]([C@H]1C)[C@@]24OO3)B(O)O`, the growth was -68% (active). For `C[C@H]1[C@@H](Oc2ccc(-c3cn(-c4ccnc5cc(Cl)ccc45)nn3)cc2)O[C@@H]2OC3(C)CC[C@H]4[C@H](C)CC[C@@H]1[C@@]24OO3`, the growth was 49.4% (inactive). In the case of `C[C@H]1[C@H](OC(=O)CCC(=O)N(CCCc2cn(-c3ccc([N+](=O)[O-])cc3)nn2)CCNc2ccnc3cc(Cl)ccc23)O[C@@H]2OC3(C)CC[C@H]4[C@H](C)CC[C@@H]1[C@@]24OO3`, the growth was 50.2% (inactive). With `COc1cc2cc(C(=O)N3C[C@@H](CCl)c4c3cc(OC(=O)N3CCN(C)[C@@H]5CSSC[C@@H]53)c3ccccc43)[nH]c2c(OC)c1OC` the growth was -43.2% (active). For `COc1cc2cc(C(=O)N3C[C@@H](CCl)c4c3cc(OC(=O)N3CCN(C(=O)CCC(=O)N5CCN(C)CC5)[C@@H]5CSSC[C@@H]53)c3ccccc43)[nH]c2c(OC)c1OC`, the growth was -94.2% (active). For `COC(=O)c1ccc(-n2cc(CCCN(CCNc3ccnc4cc(Cl)ccc34)C(=O)CCC(=O)O[C@@H]3O[C@@H]4OC5(C)CC[C@H]6[C@H](C)CC[C@@H]([C@H]3C)[C@@]46OO5)nn2)cc1`, the growth was 62.8% (inactive). For `CC[C@]12C=CCN3CC[C@@]4(c5ccc(OC)cc5N(C)[C@H]4[C@@](O)(C(=O)OC)[C@@H]1OC(=O)CCC[P+](c1ccc(C)cc1)(c1ccc(C)cc1)c1ccc(C)cc1)[C@@H]32`, the growth was -94.9% (active). In the case of `CC[C@]12C=CCN3CC[C@@]4(c5ccc(OC)cc5N(C)[C@H]4[C@@](O)(C(=O)OC)[C@@H]1OC(=O)CCCC[P+](c1ccc(C)cc1)(c1ccc(C)cc1)c1ccc(C)cc1)[C@@H]32`, the growth was -97.2% (active). For `CC1=C(CCC=NNC(N)=O)C2=C(C)C3(CC3)[C@@](C)(O)C(=O)C2=C1`, the growth was -59.7% (active). For `Cc1ccc2[nH]c(=S)n(-c3ccc(F)cc3)c(=O)c2c1`, the growth was 93.1% (inactive). `CC1=C(COCCOC(=O)c2ccc(S(=O)(=O)F)cc2)C2=C(C)C3(CC3)[C@@](C)(O)C(=O)C2=C1` was tested, and the growth was -27.2% (active). With `CC12CCC3(CCC(=O)NCCCNc4ccnc5cc(Cl)ccc45)[C@@](C)(OO[C@]3(C)O1)O2` the growth was -23.4% (active). For `COC(=O)CCn1c(-c2ccc(-n3cc(-c4ccc(O[C@H]5O[C@@H]6OC7(C)CC[C@H]8[C@H](C)CC[C@@H]([C@H]5C)[C@@]68OO7)cc4)nn3)cc2)nc2ccccc21`, the growth was 35% (inactive). With `CC1=C(C=O)C2=C(C)C3(CC3)[C@@](C)(O)C(=O)C2=C1` the growth was -43.4% (active). In the case of `C[C@H]1[C@@H](CC(=O)N[C@@H](Cc2coc3ccccc23)B(O)O)O[C@@H]2OC3(C)CC[C@H]4[C@H](C)CC[C@@H]1[C@@]24OO3`, the growth was -92% (active). With `COC(=O)C[C@](O)(CCC(C)C)C(=O)O[C@H]1C(OC)=C[C@@]23CCCN2CCc2cc4c(cc2[C@@H]13)OCO4` the growth was -30.3% (active). For `C[C@H]1[C@H](OC(=O)CCC(=O)N(CCCc2cn(-c3ccc(C#N)cc3)nn2)CCNc2ccnc3cc(Cl)ccc23)O[C@@H]2OC3(C)CC[C@H]4[C@H](C)CC[C@@H]1[C@@]24OO3`, the growth was 62.9% (inactive).
